Bioassay records: PubChem BioAssay, several laboratories
KLK7 zymogen act – proKLK7 zymogen activators, primary screen, biochemical, fluorescence intensity; Kallikrein-7 (Homo sapiens), P49862; purified proKLK7, EDANS-DABCYL substrate fluorescence; 100% is mature enzyme control, 0% vehicle; activation, % at 7 µM; 370,000 tested, 0.9% active;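 active = activation above the mean of all tested compounds plus 3 SD, computed per campaign excluding outliers beyond control limits, cut at about 13% in these data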
NR3A LBD binder – binders of NR3A ligand-binding domain, primary screen, biophysical, differential scanning fluorimetry, uHTS; AID 1259313, 2017; 340,000 tested, 2.5% active; Tm shift relative to glycine control, % at 25 µM; NR3A LBD differential scanning fluorimetry, Tm shift; 0% = protein alone, 100% = glycine-bound protein; Glutamate receptor ionotropic, NMDA 3A (GRIN3A) ligand-binding domain;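 active = melting temperature shift of at least 10% of the positive control shift, at one fixed dose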
rCAG RNA binder – binders of r(CAG) RNA repeats, primary screen, biochemical, fluorescence. inhibition, % at 3 µM. AID 651821, 2012. r(CAG) RNA repeat, TO-PRO-1 dye displacement fluorescence. 370,000 tested, 1.3% active;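 active = inhibition above the plate cutoff, the mean of all test compounds on that plate plus 3 SD, cut at about 35% in these data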;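 note: 0% = DMSO alone and 100% = 100 µM mitoxantrone as full dye displacement; higher means more dye released from RNA so lower well fluorescence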
ADAM17 inh – ADAM17 inhibitors, primary screen, biochemical, QFRET; Disintegrin and metalloproteinase domain-containing protein 17 (Homo sapiens), P78536; recombinant ADAM17, EDANS/DABCYL FRET peptide cleavage; inhibition, % at 6.95 µM; 370,000 tested, 0.83% active;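 active = inhibition above the mean of compounds lying between control limits plus 3 SD, set per campaign, cut at about 8.5% in these data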;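 note: 0% = DMSO-only wells as the low control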
Target sequence (P78536 215-824 limits assumed): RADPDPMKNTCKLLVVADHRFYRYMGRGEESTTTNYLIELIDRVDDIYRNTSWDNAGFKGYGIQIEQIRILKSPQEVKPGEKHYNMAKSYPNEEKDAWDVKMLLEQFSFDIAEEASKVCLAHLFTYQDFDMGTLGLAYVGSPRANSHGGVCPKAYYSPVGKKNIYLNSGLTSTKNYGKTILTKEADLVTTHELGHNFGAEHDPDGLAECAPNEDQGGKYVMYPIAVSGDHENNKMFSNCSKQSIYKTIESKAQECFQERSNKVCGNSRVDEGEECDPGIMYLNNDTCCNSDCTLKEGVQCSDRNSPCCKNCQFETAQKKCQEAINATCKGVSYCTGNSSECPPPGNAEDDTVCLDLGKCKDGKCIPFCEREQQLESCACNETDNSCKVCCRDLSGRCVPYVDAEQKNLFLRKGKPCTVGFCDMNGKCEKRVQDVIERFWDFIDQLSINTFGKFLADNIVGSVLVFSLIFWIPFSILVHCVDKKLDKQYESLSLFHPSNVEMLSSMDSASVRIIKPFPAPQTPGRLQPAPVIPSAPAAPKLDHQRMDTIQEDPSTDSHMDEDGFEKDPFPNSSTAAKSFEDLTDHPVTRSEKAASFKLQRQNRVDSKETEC
ADAM10 inh – human ADAM10 inhibitors, primary screen, biochemical, QFRET, HTS; Disintegrin and metalloproteinase domain-containing protein 10 (Homo sapiens), O14672; recombinant ADAM10, EDANS/DABCYL FRET peptide cleavage, 3 h; inhibition, % at 7 µM; 370,000 tested, 0.62% active;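 active = inhibition above a per-campaign cutoff equal to the mean of compounds falling between control-based bounds plus 3 SD, cut at about 20% in these data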;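 note: 0% = DMSO wells while the 100% control is not disclosed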
AHR activator – AHR activators, primary screen, cell-based, luminescence, luciferase reporter, human | AID 2796, 2010 | Aryl hydrocarbon receptor (Homo sapiens), P35869 | activation, % at 5 µM | AHR-responsive luciferase reporter cells | 320,000 tested, 2.5% active; in the data active = activation above about 47%;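 note: 0% = vehicle wells and 100% = reference agonist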
Active calls of the source: *; i = inactive; nt = no result given. Shown are actives, neighbours in structure and some others; about 7% of the full set was active somewhere.

SMILES	KLK7 zymogen act	NR3A LBD binder	rCAG RNA binder	ADAM17 inh	ADAM10 inh	AHR activator
N#CCSc1nc2ccccc2o1	0.8	0.6	-1.3	-6.1	-9.7	0.1
CCCC(=O)N1N=C(c2ccccc2)CC1c1cn(C)c2ccccc12 (configuration not stated)	-0.6	14.8*	-2.9	-1.2	-9.8	31.0
O=C(CCN1C(=O)/C(=C/c2cccs2)SC1=S)Nc1ccc(O)cc1	-0.3	21.7*	12.9	2.1	9.5	1.4
O=C(Nc1cccc(Cl)c1)Nc1cccc(Cl)c1	-0.4	32.8*	9.0	2.7	5.0	4.2
CNC12CCc3cc(OC)c(OC)c(c31)-c1cc3c(cc1C2)OCO3 (configuration not stated)	-2.5	nt	0.2	-11.9	-44.0	nt
COc1ccc(CC(=O)Nc2nc(-c3ccc(F)c(F)c3)cs2)cc1	0.2	3.0	5.4	5.9	7.2	-6.3
O=C(NCCO)c1cccc(-c2cc(Nc3ccc(OC(F)(F)F)cc3)ncn2)c1	-1.9	nt	2.7	-11.8	-55.1	nt
Cc1cccc(N=N/C(=C\O)C(=O)c2ccc(Br)cc2)c1	-0.1	-0.2	6.5	1.1	2.2	16.8
N#CCCn1cc(/C=C2\NC(=S)N(c3ccccc3)C2=O)c(-c2ccc(F)cc2)n1	-0.9	10.0*	19.4	3.1	2.6	2.0
O=C(Nc1cccc(Br)c1)c1ccc(CSc2ccccc2)cc1	0.3	30.1*	0.2	-0.4	-1.1	0.2
Cc1ccc(S(=O)(=O)Nc2cc(C(C(=O)OC(C)C)C(=O)C(F)(F)F)c(O)c3ccccc23)c(C)c1 (configuration not stated)	-1.4	4.0	22.1	2.9	0.0	48.0*
COc1ccc(-n2nc3ccc(NS(C)(=O)=O)cc3n2)cc1Cl	-37.0	21.7*	18.4	-257.7	i	2.2
O=[N+]([O-])c1ccc(-c2ccc(/C=N/Nc3nc(NCc4ccccc4)nc(N4CCOCC4)n3)o2)cc1	0.0	10.8*	10.9	0.9	5.5	3.9
C/C(=N/NC(=O)CNC(=O)c1cccs1)c1ccc(Cl)cc1	0.0	20.8*	-0.1	-2.5	-2.9	18.3
O=C(Nc1ccc(NC(=O)c2cc3ccccc3o2)cc1)c1ccc2c(c1)OCCO2	-0.2	21.4*	1.0	-2.2	13.8	-11.4
O=c1cc(-c2ccccc2)nc2cc(-c3ccco3)[nH]n12	-2.8	10.3*	21.6	-20.7	-60.0	37.5
CC(C)NC(=S)NNC(=O)C12CC3CC(CC(C3)C1)C2	-0.2	11.2*	3.2	-6.1	-9.6	-1.0
COc1cccc(C(=O)COC(=O)C(C)N2C(=O)c3ccccc3C2=O)c1 (configuration not stated)	1.2	13.7*	-6.0	-5.8	-1.6	-0.5
O=C(CSc1nnc(-c2ccccn2)n1-c1ccc(Cl)cc1)Nc1cccc2ccccc12	0.8	nt	2.8	1.1	6.5	nt
O=S(=O)(c1ccc(NC(=S)Nc2ccc3c(c2)OCO3)cc1)N1CCOCC1	-0.1	-0.2	4.2	-3.6	-9.3	74.4*
CCc1ccc(Nc2ncccc2C#N)cc1	0.2	-3.5	-0.2	-3.3	-10.5	52.1*
O=C(NCc1ccccc1)c1ccc(NC(=O)c2ccccc2F)cc1	0.7	-0.3	-2.7	-4.5	-17.2	-5.1
CN(C)CC(=O)N[C@H]1C[C@@H]2O[C@@H](CO)CC[C@@H]2O[C@@H]1CCc1ccc(C2=CCCCC2)cc1	0.9	nt	-0.9	-1.0	1.3	nt
S=C(NCc1cccc(Cl)c1)OC1CCC12CCC(c1ccccc1)CC2 (configuration not stated)	0.8	nt	3.8	3.0	6.2	nt
O=C(NCc1ccccc1)[C@@H]1CCCN1C(=O)[C@H]1CCCN1C(=O)c1ccccc1F	-0.1	nt	1.0	-1.5	0.5	nt
C#CCN1CC(COc2ccccc2)Oc2cccc(Oc3ccc(OC)cc3)c2S1(=O)=O (configuration not stated)	0.3	nt	11.7	3.3	0.9	nt
Cc1cccc(C(=O)O/N=C(\N)c2cccc([N+](=O)[O-])c2)c1	nt	4.5	nt	nt	nt	6.2
